Assay [1] deals with Albumin (Bos taurus) (UniProt P02769). Kind of assay: bovine serum albumin binders on microarray, profiling panel, artefact control for SMM control protein annotation, biochemical, small-molecule microarray, Alexa647 label, 635/667 nm fluorescence (AID 1118).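 Further: score merges 667 nm emission intensity and signal-to-noise per printed compound spot.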 The following applies: BSA-A647 binding, fluorescence 635 nm, higher = more signal.
Assay [2] in a line: small-molecule microarray binders of probe aXIP, primary screen, biochemical, NeuroSMM set, 635/667 nm fluorescence (AID 1119).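 Further: probe is the protein aXip251-270 applied at 1 µg/mL to compound-printed slides; binding of probe to printed compounds measured as 667 nm fluorescence plus signal to noise.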 The following applies: higher = more signal, called active from +8 up or from −8 down.
Assay [3] can be described thus: small-molecule binders of probe aNOTCH3, primary screen, biochemical, small-molecule microarray, 635/667 nm fluorescence (AID 1120).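 Further: probe is a biotin-tagged antibody raised against NOTCH3 rather than NOTCH3 protein; score merges spot fluorescence near 667 nm with spot signal to noise.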 As to conditions: higher = more signal.
A short description of assay [4]: small-molecule binders of probe aNOTCH2, primary screen, biochemical, small-molecule microarray, 635/667 nm fluorescence (AID 1121).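 Further: score merges feature fluorescence read at 667 nm with its signal to noise.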 As to conditions: higher = more signal.
The target of assay [5] is Carbonic anhydrase 2 (Homo sapiens) (UniProt P00918). Description: CAII small-molecule binders, profiling panel, biochemical, small-molecule microarray, Alexa647-labelled CAII (AID 1122). As to conditions: CAII-A647 binding fluorescence, higher = more signal.
Assay [6] in a line: COS7 lysate on small-molecule microarray, probe aHis, 635 nm (AID 1123).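 Further: z-score combines 667nm fluorescence intensity with signal-to-noise per printed compound spot.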 As to conditions: COS7 cell lysate, fluorescence, higher = more signal.
Assay [7] can be described thus: compound binding in COS7 lysate, probe aLAP1, primary screen, cell lysate, small-molecule microarray (AID 1124).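 Further: lysate comes from COS7 cells expressing LAP1 and is applied at 0.3 µg/mL; score merges spot fluorescence near 667 nm with signal-to-noise over triplicate slides.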 The following applies: probe aLAP1, fluorescence, higher = more signal.
Assay [8] relates to Sam68 (KHDRBS1). Description: Sam68 small-molecule binders, primary screen, biochemical, small-molecule microarray, 635 nm fluorescence (AID 1125).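 Further: score merges 667 nm channel intensity with signal to noise over triplicate slides.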 As to conditions: small-molecule microarray binding, higher = more signal.
For assay [9], the system named is Chordin-like protein 2 (CHRDL2). Kind of assay: CHRDL2 small-molecule binders, primary screen, biochemical, small-molecule microarray, 635 nm fluorescence (AID 1126).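 Further: printed compound slides probed with Chrdl2 protein at 4 µg/mL for 1 h at 4 C; score merges 667 nm emission intensity with signal to noise over three replicate slides.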 As to conditions: small-molecule microarray binding, fluorescence 635 nm; higher = more signal.
For assay [10], the target named is Concanavalin-A (Canavalia ensiformis) (UniProt P02866). Description: ConA small-molecule binders, primary screen, artefact control for SMM control protein annotation, biochemical, small-molecule microarray, Alexa647 label, 635 nm (AID 1127).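 Further: z combines 667 nm emission intensity with signal-to-noise across three replicate slides.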 The following applies: ConA-A647 binding fluorescence, higher = more signal.
Chain of Concanavalin-A (Canavalia ensiformis) (P02866 whole entry, looked up): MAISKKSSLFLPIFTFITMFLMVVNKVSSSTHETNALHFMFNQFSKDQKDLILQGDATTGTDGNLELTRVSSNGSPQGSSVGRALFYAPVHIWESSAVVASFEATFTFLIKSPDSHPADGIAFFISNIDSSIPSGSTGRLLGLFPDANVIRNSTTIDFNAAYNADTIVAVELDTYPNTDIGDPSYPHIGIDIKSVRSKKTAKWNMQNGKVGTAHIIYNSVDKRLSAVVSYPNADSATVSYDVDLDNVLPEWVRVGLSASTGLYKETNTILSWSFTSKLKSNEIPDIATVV

Where “and” joins values, the source holds several entries; their conditions need not be identical. Identical values can stand only once. Calls of active or inactive are those of the source.

Chain of Albumin (Bos taurus) (P02769 whole entry, looked up): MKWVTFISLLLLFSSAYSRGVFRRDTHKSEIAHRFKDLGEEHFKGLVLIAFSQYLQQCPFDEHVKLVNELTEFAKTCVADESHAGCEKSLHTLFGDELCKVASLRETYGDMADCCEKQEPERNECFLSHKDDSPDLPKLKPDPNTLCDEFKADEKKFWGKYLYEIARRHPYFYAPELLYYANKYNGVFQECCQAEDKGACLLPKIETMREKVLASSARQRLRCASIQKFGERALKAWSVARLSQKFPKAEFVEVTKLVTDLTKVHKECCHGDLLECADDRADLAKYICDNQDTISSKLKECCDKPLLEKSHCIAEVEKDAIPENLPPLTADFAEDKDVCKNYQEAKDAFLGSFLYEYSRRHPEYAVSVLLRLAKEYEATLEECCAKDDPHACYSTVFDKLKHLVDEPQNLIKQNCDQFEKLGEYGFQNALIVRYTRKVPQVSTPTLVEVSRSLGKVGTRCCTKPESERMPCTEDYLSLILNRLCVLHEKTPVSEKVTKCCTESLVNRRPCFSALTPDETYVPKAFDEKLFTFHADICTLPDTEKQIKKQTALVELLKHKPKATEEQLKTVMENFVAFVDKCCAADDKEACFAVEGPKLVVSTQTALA

For `COC(=O)C1=C(C)N(Cc2ccccc2)C2=C(C(C)=O)C[C@@](O)(C(=O)OC)C(=O)N2[C@@H]1c1ccccc1`, the composite z-score in [1] is 0.838 and 0.336; in assay [3] it was -0.0895 and 0.0597; in [4] it was -0.0921 and -0.118; in assay [5], 0.84 and 0.766; in [6] it was 0.463 and -0.221; in assay [7], 0.0922 and -0.421. The composite z-score was 1.24 and -0.523 in assay [8]; 0.571 and 0.377 in assay [9]; -0.0847 and -0.495 in assay [10]. Also, the composite Z-score in [2] is 0.397 (inactive) and 0.38 (inactive).

As to `CC(CO)N1C(=O)[C@@H]2C3C(=O)OCCC=C[C@H]3OC23C=CCN(Cc2ccccc2)C(=O)[C@@H]13` (stereo not given in full), the composite z-score in [1] is -0.561 and -0.652; in assay [3] it was -0.207 and -0.136; in [4], -0.174 and -0.133; in assay [5] it was 0.84 and 0.944; in assay [6], -0.205 and 0.481; in assay [7], 0.716 and 0.0818. For the same compound, the composite z-score in assay [8] was -0.0818 and -0.239; in assay [9], -0.927 and -0.898; in assay [10], -1.3 and -1.38. The composite Z-score in [2] is 0.0931 (inactive) and -0.171 (inactive).

For the compound `C=C[C@@H](OC)[C@H](O)c1ccc(O)c(F)c1`, the composite z-score is -0.131 and 0.529 in assay [1]; -0.502 and -0.544 in assay [3]; -0.266 and -0.254 in assay [4]; 0.881 and -0.182 in assay [5]; -0.385 and -0.626 in assay [6]; 1.24 and -1.16 in assay [7]. In addition, the composite z-score in [8] is -0.697 and -1.48; in assay [9], -0.952 and -0.984; in assay [10], -0.904 and -1.04. For the same compound, the composite Z-score in assay [2] was 1.31 (inactive) and -0.643 (inactive).

Regarding `C[C@@H]1CN2[C@@H](CC[C@@H](C)[C@@H]2c2ccc(Br)cc2)C(=O)O1`, the composite z-score was -0.66 and 0.877 in assay [1]; 0.0357 and -0.0363 in assay [3]; -0.0515 and -0.221 in assay [4]; -0.366 and -0.303 in assay [5]; -0.513 and 0.437 in assay [6]; 0.39 and 0.146 in assay [7]. For the same compound, the composite z-score was -1.57 and 0.0639 in assay [8]; 0.261 and 0.559 in [9]; -0.0782 and -0.252 in assay [10]. The composite Z-score in [2] is -0.139 (inactive) and 0.204 (inactive).

Take `CC(C)OC(=O)C=C1C[C@@H](c2ccccc2)O[C@@H](c2ccccc2)O1`: the composite z-score was 0.799 and 0.915 in assay [1]; 0.168 and 0.308 in [3]; -0.029 and 0.0219 in assay [4]; 0.749 and 0.727 in [5]; 2.74 and 1.87 in assay [6]; 0.809 and 0.779 in assay [7]. Moreover, the composite z-score in [8] was 1.33 and 1.3; in assay [9], 0.0745 and 0.626; in assay [10] it was 1.02 and 1.09. Besides, the composite Z-score in [2] was 0.417 (inactive) and 0.224 (inactive).

Regarding `C=CCN(CCCC)C(=O)C1N(CCCCCCO)C(=O)C2C(C(=O)O)C3C=CC21O3` (stereo not given), the composite z-score was -1.52 and -1.4 in assay [1]; -0.555 and -0.323 in assay [3]; -0.222 and -0.185 in assay [4]; 0.913 and 0.938 in [5]; -0.809 and 0.159 in assay [6]; 0.861 and 0.0304 in [7]. The composite z-score in [8] is -0.243 and -0.577; in [9] it was -1.56 and -3.19; in assay [10], -2.11 and -0.791. In assay [2], the composite Z-score was 0.0063 (inactive) and 0.131 (inactive).

Turning to `C=C[C@H](OC)[C@@H](O)c1ccc(O)c(F)c1`, the composite z-score in assay [1] was 0.0861 and -0.58; in assay [3], -0.592 and -0.454; in assay [4], -0.239 and -0.225; in [5] it was 0.274 and -0.771; in [6], -0.541 and -0.37; in [7], -0.474 and -0.637. Moreover, the composite z-score is -1.1 and -1.43 in assay [8]; -2.38 and -1.91 in [9]; -1.97 and -1.23 in assay [10]. For the same compound, the composite Z-score in assay [2] is -0.244 (inactive) and 0.209 (inactive).

As to `C=CCN(C(=O)C1N(CCCCCCO)C(=O)C2C(C(=O)O)C3C=CC21O3)C(C)(C)C` (stereo not given), the composite z-score in assay [1] was -0.171 and -1.11; in assay [3], -0.695 and -0.55; in assay [4], -0.217 and -0.192; in [5], 0.987 and 0.958; in [6], -0.712 and 0.0575; in [7], -0.729 and -0.646. In addition, the composite z-score in assay [8] was -1.73 and -0.275; in [9] it was -4.11 and -4.07; in [10], -0.974 and -2.94. For the same compound, in assay [2], the composite Z-score is 0.148 (inactive) and -0.707 (inactive).

For `C=CC[C@H](O)c1ccc(OCCO)cc1`, the composite z-score in [1] was 0.787 and -0.0212; in [3], -0.382 and -0.319; in [4] it was -0.169 and -0.296; in assay [5], 0.725 and 0.843; in assay [6], -0.263 and -1.45; in assay [7], -0.22 and -0.782. Further, the composite z-score in assay [8] was -0.769 and -2.69; in [9], -0.978 and 0.193; in assay [10] it was -1.3 and -1.2. The composite Z-score in assay [2] was -0.745 (inactive) and 0.156 (inactive).

`Cc1ccc(S(=O)(=O)N[C@@H]2COC(=O)CC=C[C@@H](C)[C@@H]3C=C[C@H](O)[C@@H](COC(=O)CC=C[C@H]2C)O3)cc1`: the composite z-score is -0.311 and -0.304 in [1]; 0.0426 and -0.161 in assay [3]; -0.14 and -0.124 in assay [4]; -0.0023 and 0.221 in assay [5]; -0.348 and 0.043 in assay [6]; 0.0386 and 0.26 in assay [7]. Besides, the composite z-score was -0.132 and 0.293 in assay [8]; 0.711 and 0.396 in assay [9]; -0.6 and 0.152 in [10]. Besides, in [2], the composite Z-score was -0.842 (inactive) and -0.0662 (inactive).

Consider `C=C[C@@H](C)[C@H](O)c1ccc(O)c2ccccc12`, for which the composite z-score was -0.0066 and 0.457 in [1]; -0.209 and -0.454 in assay [3]; -0.247 and -0.223 in assay [4]; -0.211 and -0.59 in assay [5]; 0.294 and -0.0874 in assay [6]; 0.279 and -0.559 in assay [7]. The composite z-score was -0.309 and -1.66 in assay [8]; 1.34 and 0.0548 in assay [9]; -0.418 and -1.3 in assay [10]. In addition, the composite Z-score in [2] was 0.342 (inactive) and 0.259 (inactive).

As for `Cc1cc2c(nc1C)CCCN2CC(O)CN1CCCc2nc(-c3ccc(Br)cc3)ccc21` (stereo not given), the composite z-score in assay [1] is -0.473 and 0.163; in assay [3] it was 0.569 and 0.969; in [4] it was 0.174 and 0.519; in [5] it was 0.492 and 0.401; in assay [6] it was 0.531 and 1.25; in [7], 0.741 and 0.489. Further, the composite z-score in [8] was 1.29; in assay [9], 0.955 and 1.08; in assay [10] it was 0.975 and 1.03. The composite Z-score in [2] is 2.2 (inactive) and 4.49 (inactive).

Consider `CCOC(=O)[C@@H]1CC2O[C@]23C[C@@H]1C(=O)N1CCC[C@@H]1[C@H]3O[Si](C)(C)C(C)(C)C` (stereo not given in full), for which the composite z-score in assay [1] was -0.8 and -0.548; in assay [3] it was -0.11 and -0.128; in assay [4] it was -0.2 and -0.0949; in [5], -0.396 and 0.106; in assay [6], -0.645 and 0.205; in assay [7] it was -0.452 and 0.103. Besides, the composite z-score in assay [8] was -1.37 and -0.191; in assay [9], 0.1 and -0.201; in assay [10], -1.82 and -0.262. In addition, in assay [2], the composite Z-score was 0.223 (inactive) and 0.413 (inactive).

In the case of `CO[C@H]1COC(=O)CC=C[C@@H](C)COC(=O)[C@H](CCSC)NC(=O)CC=C[C@@H]1C`, the composite z-score was -1.57 and -1.06 in assay [1]; 0.0311 and -0.0043 in [3]; -0.0942 and -0.0241 in assay [4]; -0.407 and -0.489 in assay [5]; -0.335 and -0.552 in [6]; 0.383 and -1.41 in assay [7]. Also, the composite z-score in assay [8] is 0.982 and 1.31; in [9] it was 1.54 and 1.65; in [10], -0.773 and -2.15. Besides, the composite Z-score in assay [2] was 2.77 (inactive) and 1.61 (inactive).

Regarding `C=C[C@@H](C)[C@@H](O)c1ccc(O)c2ccccc12`, the composite z-score in [1] was -0.154 and -0.436; in assay [3], -0.413 and -0.52; in assay [4] it was -0.232 and -0.193; in assay [5], 0.0119 and 0.72; in [6], -0.024 and 0.351; in [7], -0.237 and -0.0579. The composite z-score in assay [8] is -0.785 and -0.587; in assay [9] it was -0.0684 and 0.351; in assay [10], -0.419 and -0.81. The composite Z-score in assay [2] was -0.014 (inactive) and 0.196 (inactive).

Source of the values: PubChem BioAssay.
